The whole screen tested about 6,200 compounds, of which about 2,900 (47%) were called active. Cut-off read from the data, not from the text of the source: active = inhibition above about 50%; inactive = the rest. So high a share suggests a set chosen from earlier hits. The list shows a part of the results.

The nature of this experiment: Mycobacterium tuberculosis growth inhibition, primary screen (AID 1259343). The note with it: inhibition: at 10 µM, hits give high values; outcome: 10 uM.
Turning to `COc1cc2c(cc1OC)CN(C(=O)CCl)CC2`, the inhibition is 83.7% (active).
The value for `COc1ccc(CSc2nnc(SCC(=O)N3CCCCCC3)s2)cc1` was 26.9% (inactive); that for `CCc1nc(C)c(C(=O)Nc2ccc(CCC(F)(F)F)cc2)s1` was 66.2% (active); that for `CC(C)N(C(=O)CCl)c1ccccc1` was 100% (active).
The value for `CC(C)CCNc1nc(C(=O)OC(C)C(N)=O)cs1` (centres undefined) was 20.4% (inactive); that for `Cc1ccc(-c2c(C)nn3c(NCCc4ccccc4)cc(C)nc23)cc1` was -2.64% (inactive).
The value for `COc1cccc(OC)c1OCCOc1ccc(Br)cc1Cl` was 82% (active); that for `CN(Cc1ccsc1)C(=O)CCc1nnc(CCCc2ccccc2)o1` was “inactive”; that for `COc1cc(NC(=O)c2ccc3c(c2)NC(=O)CS3)cc(OC)c1` was 62.6% (active).
As for `O=c1c(Cl)c(Nc2ccc3c(c2)CCC3)cnn1-c1ccccc1`, the inhibition was 21.7% (inactive).
The value for `CN(Cc1nc(-c2cccc(Cl)c2)no1)C1CCCCC1` was 74.3% (active).
The value for `CCCCCOc1ccc(C(=O)N2CCC(O)(c3ccccc3)CC2)cc1OCCCCC` was 35.2% (inactive); that for `CC(c1nnc(-c2ccccc2)o1)N(C)CC12CC3CC(CC(C3)C1)C2` (centres undefined) was -23% (inactive); that for `Cc1ccccc1N=C1NC(=O)C(Cc2ccccc2[N+](=O)[O-])S1` (centres undefined) was 56.7% (active).
The value for `Brc1c(-c2ccccc2)nc2ccccn12` was 40% (inactive); that for `O=C(Nc1ccc(-n2cccc2)cc1)C1=COC2=NC(=O)N(Cc3ccccc3)CCN12` was 84.6% (active).
Consider `CC(=O)N1CCN(CC(=O)Nc2nc3ccc(F)cc3s2)CC1`, for which the inhibition was 15.5% (inactive).
The value for `CN(CCCc1ccccc1)Cc1nc(C2CC2)no1` was 78.2% (active).
The value for `CCc1ccc(S(=O)(=O)NCCOc2ccc(-c3ccc(F)cc3)nn2)s1` was 92.4% (active); that for `O=c1c(Oc2ccccc2)coc2cc(O)ccc12` was 88.5% (active); that for `O=[N+]([O-])c1ccc(Oc2ccc([N+](=O)[O-])cc2)cc1` was 98.6% (active).
The value for `NC1=NN(c2ccccc2)CC1` was 82.6% (active).
Turning to `CN1CCC[C@@H]1CCO[C@](C)(c1ccccc1)c1ccc(Cl)cc1`, the inhibition was 37.7% (inactive).
On to `CC(Nc1nc(-c2cccs2)nc2cc(Cl)ccc12)c1ccccc1` (centres undefined), for which the inhibition was 3.37% (inactive).
In the case of `O=C(Nc1ccc(-c2ccco2)cc1)C1CCCN(C(=O)CCc2cnccn2)C1` (centres undefined), the inhibition is -19.9% (inactive).
The value for `Brc1ccccc1CSc1nnc(-c2ccc3c(c2)OCO3)o1` was 99.6% (active); that for `CC(NC(=O)NCCc1ccc(F)cc1)c1ccccc1Br` (centres undefined) was 31.6% (inactive).
The value for `Cc1csc(NC(=O)COc2c(C)cc(Cl)cc2C)n1` was 73.9% (active).
The value for `COc1ccc(OCCOc2ccc(C)cc2)cc1` was “inactive”; that for `Cc1c(Cl)cccc1Nc1ccccc1C(=O)O` was 101% (active).
On to `Cc1cc(=O)n2[nH]c(C(F)(F)F)c(-c3ccc(Cl)cc3)c2n1`, for which the inhibition is 61.6% (active).
Turning to `Cc1cc(OCC2CN(C(=O)Cc3cccc(Cl)c3)CCO2)ccc1Cl` (centres undefined), the inhibition was 31% (inactive).
The value for `CC(SC1CCCC1)C(=O)N1CCCC1` (centres undefined) was 52.1% (active); that for `NNc1ccc2c(Cl)cc(Cl)c(O)c2n1` was 99.5% (active); that for `Cc1ccc(NC(=O)C2CC(=O)N(C3CC3)C2)cc1C(F)(F)F` (centres undefined) was 63.6% (active).
The value for `O=S(=O)(Nc1ccc(F)c(F)c1)c1cc(Cl)ccc1Cl` was 95.3% (active); that for `Cc1ccc(-c2csc(NC(=O)c3c(C)noc3C)n2)s1` was 24.1% (inactive).
The value for `CCc1ccsc1CNC(=O)c1sccc1Br` was 24.1% (inactive); that for `CC(CCC(=O)O)[C@H]1CCC2C3CC[C@@H]4C[C@H](O)CC[C@]4(C)C3C=C[C@@]21C` (some centres undefined) was 34.3% (inactive).
Turning to `Cc1cc(=O)[nH]c(-n2nc(C)cc2NC(=O)c2cccc([N+](=O)[O-])c2C)n1`, the inhibition is 100% (active).
The value for `O=C(CCCn1c(=O)oc2ccccc21)Nc1cccc(-c2ccsc2)c1` was 34.8% (inactive).
The value for `CCn1c(O)c(C(C)=Nc2ccnn2C2CCCCC2)c(=O)n(CC)c1=S` was 100% (active).
The value for `CC(C)c1ccc(-n2nnnc2SC(C)c2nnc(-c3ccc([N+](=O)[O-])cc3)o2)cc1` (centres undefined) was 18.5% (inactive); that for `COc1ccc(CCNc2ncnc3[nH]ncc23)cc1` was 8.19% (inactive); that for `O=C(C=Cc1cccs1)N1CCN(Cc2nc3ccccc3s2)CC1` was 67.3% (active).
With `CCOP1(=S)C(=C2N(C)c3ccccc3C2(C)C)C=NN1c1ccccc1` (centres undefined), the inhibition was 27.1% (inactive).
In the case of `OC(CN1CCc2ccccc2C1)Cn1c2c(c3ccccc31)CCCC2` (centres undefined), the inhibition was 66.7% (active).
The value for `COc1cc(C(CC(=O)c2ccc(Cl)cc2)SCCO)cc(OC)c1OC` (centres undefined) was 7.8% (inactive); that for `O=C(Cn1ncc(Cl)c(Cl)c1=O)Nc1ccc2ccccc2c1` was 11% (inactive).
The value for `CC(C)c1nc2c(c(=O)c3ccccc3n2C)c(=O)n1Cc1ccccc1` was -29.9% (inactive); that for `Cc1cc(=O)[nH]c(-n2nc(C3CC3)cc2NC(=O)c2c(F)cccc2F)n1` was 99.2% (active); that for `O=C(Nc1ccc(-n2cccn2)nc1)C1CC(c2cccc(F)c2)=NO1` (centres undefined) was 14.1% (inactive).
The value for `O=C(Nc1nc2c(s1)CCc1ccccc1-2)C1CC1` was 64% (active).
With `CCCC(=O)N1CCCC1C(=O)Nc1ccc(-c2ccccc2)nn1` (centres undefined), the inhibition was -13% (inactive).
The value for `O=C(NC12CC3CC(CC(C3)C1)C2)c1cncc(Br)c1` was 50.2% (active); that for `CCNc1nc(C(=O)N2CC3CCCC3C2)cs1` (centres undefined) was 27.6% (inactive); that for `CC(Cc1ccccc1Cl)NC(=O)c1ccccn1` (centres undefined) was 70.5% (active).
The value for `Cc1ccc(C(=O)Nc2ccccc2SCC(F)(F)F)cc1` was 45.2% (inactive); that for `CN(Cc1ccc(F)cc1)C(=O)NCc1ccc2c(c1)OCO2` was 67.4% (active).
On to `CS(=O)(=O)N(c1ccccc1Cl)S(=O)(=O)c1ccc(Cl)c([N+](=O)[O-])c1`, for which the inhibition is 70.4% (active).
The value for `CC(C)Oc1ccc(CNC(=O)c2cc(Cl)ccc2F)cn1` was -0.38% (inactive); that for `COc1ccc(-c2noc(CSc3nnnn3C3CCCC3)n2)cc1` was 41% (inactive).
The value for `Fc1ccc(OCc2nnc3sc(C4CC4)nn23)cc1` was 67% (active); that for `Nc1ccc2nc(SCc3ccc(F)cc3)sc2c1` was 16.7% (inactive); that for `CN(Cc1ccc(Cl)cc1)c1nccc(-c2cc(C(=O)O)ccn2)n1` was 17.6% (inactive).
In the case of `CC(=O)NCCC1CCCCN1C(=O)Nc1ccc(Oc2ccccc2)cc1` (centres undefined), the inhibition was 83.9% (active).
The value for `S=c1[nH]cnc2sc3c(c12)CCCC3` was 93.9% (active).
`COc1cccc(C2c3c(oc4cc(C)c(C)cc4c3=O)C(=O)N2c2nccs2)c1OC` (centres undefined): the inhibition is -18.6% (inactive).
The value for `O=C(CCc1nc2ccccc2s1)N1CCN(Cc2ccc(C(F)(F)F)cc2)CC1` was 88.1% (active); that for `CCC(=O)Nc1sc2c(c1-c1nc3ccccc3s1)CCN(C)C2` was 30.1% (inactive); that for `COc1ccc2c([N+](=O)[O-])c(-n3nnc4ccccc43)[nH]c2c1` was -24.2% (inactive).
The value for `Clc1ccc(-c2noc(CSc3ccc(Br)cc3)n2)cc1` was 66.5% (active); that for `Cc1cc(=O)[nH]c(-n2nc(C3CC3)cc2NC(=O)COc2ccc(Cl)cc2Cl)n1` was 100% (active); that for `CN(C)C(=O)c1ccc(-c2cnc3c(c2)CCN3CCCc2ccccc2)cc1` was 33.1% (inactive).
The value for `Fc1ccc(-c2cc(CNc3nccc(C4CCCC4)n3)no2)cc1` was 44.8% (inactive).
For `COc1ccc(C(N)c2csc(Nc3nncc4ccccc34)n2)cc1` (centres undefined), the inhibition was 57.6% (active).
The value for `CCc1cc(=O)[nH]c(-n2nc(C)cc2NC(=O)c2cc(=O)c3ccccc3o2)n1` was 34.9% (inactive).
With `CC(=O)Oc1ccc(N2C(=O)c3cccc4c([N+](=O)[O-])ccc(c34)C2=O)cc1`, the inhibition is 36.4% (inactive).
The value for `C=C(C#N)C(O)c1ccc(-c2ccccc2)cc1` (centres undefined) was 27.8% (inactive); that for `CCC(=O)OC(C#N)C1=C(Cl)C(=O)c2ccccc2C1=O` (centres undefined) was 103% (active); that for `O=c1c(Cl)c(Cl)cnn1-c1ccc(NC2CC2)c(Cl)c1` was 91.2% (active).
The value for `O=C(NCCc1ccco1)c1ccc(C2SCCS2)cc1` was 77.9% (active); that for `Cc1ccc(NC(=O)c2ccc([N+](=O)[O-])s2)cc1` was 78.9% (active).
The value for `C(=NOCc1ccc(CON=Cc2ccccc2)cc1)c1ccccc1` was 16.2% (inactive).
For the molecule `N#Cc1cccc(S(=O)(=O)Nc2cc(C(F)(F)F)ccc2-n2cccn2)c1`, the inhibition was 33.2% (inactive).
On to `CC1Cc2ccccc2N1CCNC(=O)c1cc(Cl)ccc1F` (centres undefined), for which the inhibition was 8.76% (inactive).
Turning to `Fc1ccc(CSCc2csc(-c3ccc(F)cc3)n2)cc1`, the inhibition was 38.6% (inactive).
Take `Cc1cc(C)cc(N2C(=O)C3N=NN(c4ccc(Br)c(C)c4)C3C2=O)c1` (centres undefined): the inhibition was 89% (active).
The value for `OCC#Cc1csc(CN2CCN(c3nccc4ccccc34)CC2)c1` was 51.9% (active).
The value for `CC(C)COc1ccc(NC(=O)c2nn(C)c(=O)c3ccccc23)cc1Cl` was 24.1% (inactive); that for `O=C(Nc1ccc(Cl)c(Cl)c1)c1occc1COc1ccccc1` was 32.6% (inactive).
The value for `CCCC(=O)Oc1c(S(=O)(=O)c2ccc([N+](=O)[O-])cc2)c(C)nn1-c1ccccc1` was 28.6% (inactive); that for `COc1ccc(OCCOc2ccc(Cl)c(C)c2)cc1` was 80.7% (active); that for `CCN1C(=Cc2cc(C)[n+](C3CCCCC3)c(C)c2)Sc2ccccc21` was -19.4% (inactive).
`CC(C)N(CC(=O)N(CCc1c[nH]c2ccccc12)Cc1ccc(C(C)(C)C)cc1)CC(O)COCc1ccco1` (centres undefined): the inhibition was 53.8% (active).
The value for `CCc1c(C)nc(-n2nc(C)cc2NC(=O)c2ccccc2C)[nH]c1=O` was 12.6% (inactive); that for `Cc1cccc(-c2ccc(NC(=O)C3CCN(C(=O)c4ccncc4)CC3)cc2)c1` was “inactive”.
The value for `C(=Cc1ccccc1)C=NNc1nn[nH]n1` was 86.6% (active); that for `CC(=O)C1=C(C(F)(F)F)N(C)C(=S)N(C)C1c1ccccc1` (centres undefined) was 70% (active).
